The record followed here is ChEMBL document CHEMBL1157539, “Thousands of chemical starting points for antimalarial lead identification” (Nature, 2010).

What all share (assay type): functional
For experiment [1], the system named is Plasmodium falciparum. The experiment in a line: GSK_TCMDC: Inhibition of Plasmodium falciparum 3D7 in whole red blood cells, using parasite LDH activity as an index of growth. Test compounds present at 2uM.
Experiment [2] has as its system Plasmodium falciparum. The experiment can be described thus: GSK_TCMDC: Inhibition of Plasmodium falciparum Dd2 in whole red blood cells, using parasite LDH activity as an index of growth. Test compounds present at 2uM.
The subject of experiment [3] is HepG2. The experiment in a line: GSK_TCMDC: Percent inhibition of human HepG2 cell line. Test compounds present at 10uM.

One may read the Inhibition as how much of the control response was suppressed. Lower therefore signals a weak effect.

`O=C(/C=C/c1ccc(Cl)c(Cl)c1)NCCCCCN1CCCN(C(=O)Nc2cccc(C(F)(F)F)c2)CC1`: the Inhibition in experiment [1] turned out to be 96%; in experiment [2], 0%; in experiment [3], 45%.

As for `Cc1cccc2nc(-c3cccc(-c4ccc(NC(=O)c5cnccc5C(F)(F)F)cc4)c3)[nH]c12`, the Inhibition stood at 100% in experiment [1], 37% in experiment [2] and 60% in experiment [3].

Turning to `CNC(=O)c1cc(Nc2nnc(-c3ccc(C)c(S(=O)(=O)NC4CCCCC4)c3)c3ccccc23)ccc1OC`, the Inhibition in experiment [1] was 87%; in experiment [2], 61%; in experiment [3], 0%.

Consider `CCNc1cc(C(=O)N[C@@H](Cc2ccccc2)[C@H](O)CNC2(CC)CC2)cc(N2CCCCS2(=O)=O)c1.Cl`, for which the Inhibition in experiment [1] is given as 97%; in experiment [2], 94%; in experiment [3], 59%.

For `CCCCCCC(C)c1cc(O)c2c(c1)OC(C)(C)C=C2c1ccncc1` (stereo not drawn), the figures for the Inhibition in experiment [1], in experiment [2] and in experiment [3] were 98%, 29% and 0%, respectively.

`C[C@H](Cc1ccc(OCCCCCCOc2ccc(C[C@@H](C)NC[C@H](O)c3cccc(Cl)c3)cc2)cc1)NC[C@H](O)c1cccc(Cl)c1.Cl`: the Inhibition in experiment [1], in experiment [2] and in experiment [3] was 99% in each case.

For the compound `COc1cccc(CN2CCC(N3CCc4cc(NC(=O)c5cc(C)on5)ccc43)C2)c1OC` (stereo not drawn), the Inhibition is reported as 93% in experiment [1], 92% in experiment [2] and 9% in experiment [3].

With `O=C(O)C(F)(F)F.c1ccc(CN2CCC(NCc3ccc(-c4cccc(CNC5CCCC5)c4)cc3)CC2)cc1`, the Inhibition in experiment [1] is on record as 100%; in experiment [2] it was 100%; in experiment [3], 55%.

Take `Br.CC1(C)NC(N)=NC(=N)N1OCCOc1cccc(C(F)(F)F)c1`: the Inhibition in experiment [1] came to 93%; in experiment [2], 97%; in experiment [3] it was 67%.

Consider `NC1CCCN(Cc2ccc(-c3cccc(-c4nc5cc(F)ccc5[nH]4)c3)cc2)C1.O=C(O)C(F)(F)F` (stereo not drawn), for which the Inhibition in experiment [1] came out at 100%; in experiment [2], 75%; in experiment [3], 54%.

In the case of `Nc1c(Cl)cc(C(O)CNCCCCCOCCc2ccc3occc3c2)cc1Cl` (stereo not drawn), the values for the Inhibition in experiment [1], in experiment [2] and in experiment [3] were 99%, 74% and 0%, respectively.

`CCc1cn(C)c2c(N3CCCC3=O)cc(C(=O)N[C@@H](Cc3ccccc3)[C@H](O)CNC(C)(C)c3cccc(C(F)(F)F)c3)cc12`: the Inhibition amounted to 97% in experiment [1], 97% in experiment [2] and 22% in experiment [3].

As for `O=C(O)C(F)(F)F.c1ccc2[nH]c(-c3ccc(-c4ccc(CN5CCN(c6ccncc6)CC5)cc4)cc3)nc2c1`, the Inhibition in experiment [1] turned out to be 100%; in experiment [2], 100%; in experiment [3], 48%.

Regarding `COc1cc2c(cc1NS(=O)(=O)c1ccc(OCc3ccc(Br)cc3)cc1)CCN(C1CCC1)CC2.Cl`, the Inhibition in experiment [1] was determined as 94%; in experiment [2], 30%; in experiment [3] it was 36%.

`CCN1CCC(N(CCCCCCc2ccc(C(F)(F)F)cc2)C(=O)Cn2c(CCc3cccc(F)c3F)cc(=O)c3ccccc32)CC1.O=C(O)C(O)C(O)C(=O)O`: the values for the Inhibition in experiment [1], in experiment [2] and in experiment [3] were 88%, 82% and 32%, respectively.

As for `COc1ccc2nccc(CCC3(O)CCC(NCc4cc5c(cc4F)SCC(=O)N5)CC3)c2c1` (stereo not drawn), the Inhibition was determined as 87% in experiment [1], 48% in experiment [2] and 9% in experiment [3].

For `O=C1NC(=S)N/C1=C/C=C/c1ccc([N+](=O)[O-])o1`, the Inhibition in experiment [1] stood at 82%; in experiment [2], 30%; in experiment [3], 7%.

For the compound `O=c1cc(NCCCNCc2cccc(I)c2)[nH]c2ccccc12`, the results for the Inhibition in experiment [1], in experiment [2] and in experiment [3] were 90%, 9% and 10%, respectively.

On to `Cc1ccccc1Nc1cc(Nc2ccccc2C)c2ccccc2n1`, for which the Inhibition was 96% in experiment [1], 93% in experiment [2] and 28% in experiment [3].

On to `Cc1cc(-c2ccc(CN3Cc4ccccc4C3)cc2)ccc1S(=O)(=O)NCCN1CCCC1.O=C(O)C(F)(F)F`, for which the Inhibition in experiment [1] was found to be 94%; in experiment [2], 10%; in experiment [3] it was 49%.

For `CCCCCCN1CCC(NCc2ccc(C(F)(F)F)cc2)CC1.O=C(O)C(F)(F)F`, the Inhibition in experiment [1] worked out at 100%; in experiment [2], 47%; in experiment [3], 11%.

For `CC(=O)NCC(=O)NC1=NC(=N)N(OCc2ccc3ccccc3c2)C(C)(C)N1`, the Inhibition in experiment [1] amounted to 95%; in experiment [2], 97%; in experiment [3], 66%.

As to `Cc1cc(OCCCN2CCCCC2C)ccc1NC(=O)COc1ccc(Cl)cc1C(=O)c1cc(Cl)cc(C#N)c1` (stereo not drawn), the figures for the Inhibition in experiment [1], in experiment [2] and in experiment [3] were 91%, 14% and 23%, respectively.

Take `CCC(=O)Nc1nnc(Cc2ccc(OC)c(OC)c2)s1`: the Inhibition stood at 93% in experiment [1], 1% in experiment [2] and 0% in experiment [3].

For `Cc1nc(-c2ccc(-c3ccc(C(=O)Nc4ccc(-n5ccnc5)c(N5CCN(C)CC5)c4)cc3)c(C)c2)no1`, the results for the Inhibition in experiment [1], in experiment [2] and in experiment [3] were 100%, 100% and 34%, respectively.

Take `O=C(c1csc(-c2cccnc2)n1)N1CCc2cc3nccc(N4CCN5CCC[C@H]5C4)c3cc21`: the Inhibition was determined as 97% in experiment [1], 78% in experiment [2] and 0% in experiment [3].

`N#Cc1cccc(NC(=O)Nc2cccc(-c3cccc(-c4nc5cc(C(F)(F)F)ccc5[nH]4)c3)c2)c1`: the Inhibition in experiment [1] was found to be 100%; in experiment [2] it was 99%; in experiment [3], 74%.

Turning to `CN(C)CC1CCCN1Cc1ccccc1-c1cnn(C)c(=O)c1Oc1ccccc1F.O=C(O)C(F)(F)F` (stereo not drawn), the figures for the Inhibition in experiment [1], in experiment [2] and in experiment [3] were 95%, 27% and 18%, respectively.

For the compound `CN1CCN(CCCN(Cc2cccc(-c3cccc(CNCc4ccc5c(c4)OCO5)c3)c2)C(=O)CCC2CCCC2)CC1.O=C(O)C(F)(F)F`, the Inhibition in experiment [1] amounted to 98%; in experiment [2] it was 80%; in experiment [3] it was 85%.

For `Cl.N#Cc1ccc(NC(=O)Nc2ccc3c(c2)CCN(C2CCC2)CC3)cc1`, the Inhibition in experiment [1] is reported as 96%; in experiment [2], 11%; in experiment [3], 6%.

For `Cl.NC1CCN(CCc2ccc(NS(=O)(=O)c3ccc(-c4ccccc4)cc3)cc2)CC1`, the figures for the Inhibition in experiment [1], in experiment [2] and in experiment [3] were 100%, 19% and 17%, respectively.
